{
  "source": "PubChem BioAssay AID1159580",
  "about": "(chemical genetic matrix, 2015)",
  "test": "chemical genetic growth profiling, strain panel (AID 1159580);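 further: tested at 20 µM; growth read once vehicle control cultures reached saturation at 30 °C; 1 = growth at the plate median or of vehicle wells; lower values mean less growth of the strain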",
  "conditions": "S. cerevisiae deletion strains, growth OD",
  "note": "The whole screen tested about 5,500 compounds, of which about 2,000 (36%) were called active. Roughly 18% stayed inconclusive and do not appear here. The list shows a part of the results. Values without a mark were called inactive. No stated cut-off is given here; in the data, active means normalized growth mostly below about 0.91 (no sharp cut-off); inconclusive means no clear call, values can overlap the other calls; inactive means mostly above about 0.92.",
  "data": [
    {"smiles": "O=C(Nc1ccc(F)c(Cl)c1)c1ccccc1O", "values": [
      {"measurement": "normalized growth", "setting": "locus YAR019C, strain CDC15, active compounds read low", "value": 0.9},
      {"measurement": "normalized growth", "setting": "locus YBL105C, strain PKC1, active compounds read low", "value": "0.897 (active)"},
      {"measurement": "normalized growth", "setting": "locus YBR135W, strain CKS1, active compounds read low", "value": "0.888 (active)"},
      {"measurement": "normalized growth", "setting": "locus YBR136W, strain MEC1, active compounds read low", "value": 0.899},
      {"measurement": "normalized growth", "setting": "locus YBR160W, strain CDC28, active compounds read low", "value": 0.899},
      {"measurement": "normalized growth", "setting": "locus YDL017W, strain CDC7, active compounds read low", "value": "0.895 (active)"},
      {"measurement": "normalized growth", "setting": "locus YDL028C, strain MPS1, active compounds read low", "value": 0.897},
      {"measurement": "normalized growth", "setting": "locus YDL101C, strain DUN1, active compounds read low", "value": 0.951},
      {"measurement": "normalized growth", "setting": "locus YDL108W, strain KIN28, active compounds read low", "value": "0.896 (active)"},
      {"measurement": "normalized growth", "setting": "locus YDL132W, strain cdc53, active compounds read low", "value": "0.879 (active)"},
      {"measurement": "normalized growth", "setting": "locus YDL214C, strain PRR2, active compounds read low", "value": 0.83},
      {"measurement": "normalized growth", "setting": "locus YDR052C, strain DBF4, active compounds read low", "value": "0.884 (active)"},
      {"measurement": "normalized growth", "setting": "locus YDR054C, strain cdc34, active compounds read low", "value": 0.885},
      {"measurement": "normalized growth", "setting": "locus YDR226W, strain ADK1, active compounds read low", "value": "0.877 (active)"},
      {"measurement": "normalized growth", "setting": "locus YDR477W, strain SNF1, active compounds read low", "value": 0.834},
      {"measurement": "normalized growth", "setting": "locus YER123W, strain YCK3, active compounds read low", "value": 0.76},
      {"measurement": "normalized growth", "setting": "locus YER133W, strain GLC7, active compounds read low", "value": 0.862},
      {"measurement": "normalized growth", "setting": "locus YFL009W, strain cdc4, active compounds read low", "value": "0.888 (active)"},
      {"measurement": "normalized growth", "setting": "locus YFL029C, strain CAK1, active compounds read low", "value": 0.884},
      {"measurement": "normalized growth", "setting": "locus YFR003C, strain YPI1, active compounds read low", "value": "0.897 (active)"},
      {"measurement": "normalized growth", "setting": "locus YFR019W, strain FAB1, active compounds read low", "value": 0.904},
      {"measurement": "normalized growth", "setting": "locus YFR028C, strain CDC14, active compounds read low", "value": "0.884 (active)"},
      {"measurement": "normalized growth", "setting": "locus YGR040W, strain KSS1, active compounds read low", "value": 0.819},
      {"measurement": "normalized growth", "setting": "locus YGR052W, strain FMP48, active compounds read low", "value": 0.8},
      {"measurement": "normalized growth", "setting": "locus YGR092W, strain DBF2, active compounds read low", "value": 0.519},
      {"measurement": "normalized growth", "setting": "locus YHR030C, strain SLT2, active compounds read low", "value": "0.768 (active)"},
      {"measurement": "normalized growth", "setting": "locus YHR079C, strain IRE1, active compounds read low", "value": 0.632},
      {"measurement": "normalized growth", "setting": "locus YHR082C, strain KSP1, active compounds read low", "value": 0.76},
      {"measurement": "normalized growth", "setting": "locus YHR205W, strain SCH9, active compounds read low", "value": 0.747},
      {"measurement": "normalized growth", "setting": "locus YIL147C, strain SLN1, active compounds read low", "value": 0.895},
      {"measurement": "normalized growth", "setting": "locus YJL095W, strain BCK1, active compounds read low", "value": 0.676},
      {"measurement": "normalized growth", "setting": "locus YJL128C, strain PBS2, active compounds read low", "value": 0.846},
      {"measurement": "normalized growth", "setting": "locus YJL157C, strain FAR1, active compounds read low", "value": 0.803},
      {"measurement": "normalized growth", "setting": "locus YJR016C, strain ILV3, active compounds read low", "value": "0.895 (active)"},
      {"measurement": "normalized growth", "setting": "locus YJR066W, strain TOR1 (second series), active compounds read low", "value": 0.882},
      {"measurement": "normalized growth", "setting": "locus YJR066W, strain TOR1, active compounds read low", "value": 0.745},
      {"measurement": "normalized growth", "setting": "locus YKL048C, strain ELM1, active compounds read low", "value": 0.893},
      {"measurement": "normalized growth", "setting": "locus YKL067W, strain YNK1, active compounds read low", "value": 0.825},
      {"measurement": "normalized growth", "setting": "locus YKL101W, strain HSL1, active compounds read low", "value": 0.807},
      {"measurement": "normalized growth", "setting": "locus YKL193C, strain SDS22, active compounds read low", "value": "0.885 (active)"},
      {"measurement": "normalized growth", "setting": "locus YKL203C, strain TOR2, active compounds read low", "value": 0.863},
      {"measurement": "normalized growth", "setting": "locus YLR113W, strain HOG1, active compounds read low", "value": "0.669 (active)"},
      {"measurement": "normalized growth", "setting": "locus YLR133W, strain CKI1, active compounds read low", "value": 0.762},
      {"measurement": "normalized growth", "setting": "locus YLR403W, strain SFP1, active compounds read low", "value": 0.743},
      {"measurement": "normalized growth", "setting": "locus YML070W, strain DAK1, active compounds read low", "value": 0.777},
      {"measurement": "normalized growth", "setting": "locus YMR001C, strain CDC5, active compounds read low", "value": 0.891},
      {"measurement": "normalized growth", "setting": "locus YMR205C, strain PFK2 (second series), active compounds read low", "value": 0.769},
      {"measurement": "normalized growth", "setting": "locus YMR277W, strain FCP1, active compounds read low", "value": 0.9},
      {"measurement": "normalized growth", "setting": "locus YNL006W, strain LST8, active compounds read low", "value": "0.893 (active)"},
      {"measurement": "normalized growth", "setting": "locus YNL020C, strain ARK1, active compounds read low", "value": 0.745},
      {"measurement": "normalized growth", "setting": "locus YNL161W, strain CBK1, active compounds read low", "value": 0.904},
      {"measurement": "normalized growth", "setting": "locus YNL183C, strain NPR1, active compounds read low", "value": 0.759},
      {"measurement": "normalized growth", "setting": "locus YNL207W, strain RIO2, active compounds read low", "value": 0.893},
      {"measurement": "normalized growth", "setting": "locus YNL222W, strain SSU72, active compounds read low", "value": 0.906},
      {"measurement": "normalized growth", "setting": "locus YNL307C, strain MCK1 (second series), active compounds read low", "value": 0.833},
      {"measurement": "normalized growth", "setting": "locus YOL078W, strain AVO1, active compounds read low", "value": 0.897},
      {"measurement": "normalized growth", "setting": "locus YOL136C, strain PFK27, active compounds read low", "value": 0.846},
      {"measurement": "normalized growth", "setting": "locus YOR061W, strain CKA2, active compounds read low", "value": 0.842},
      {"measurement": "normalized growth", "setting": "locus YOR119C, strain RIO1, active compounds read low", "value": 0.936},
      {"measurement": "normalized growth", "setting": "locus YOR231W, strain MKK1, active compounds read low", "value": 0.829},
      {"measurement": "normalized growth", "setting": "locus YOR329C, strain SCD5, active compounds read low", "value": 0.913},
      {"measurement": "normalized growth", "setting": "locus YPL031C, strain PHO85, active compounds read low", "value": 0.796},
      {"measurement": "normalized growth", "setting": "locus YPL153C, strain RAD53, active compounds read low", "value": 0.799},
      {"measurement": "normalized growth", "setting": "locus YPL204W, strain HRR25, active compounds read low", "value": 0.797},
      {"measurement": "normalized growth", "setting": "locus YPL209C, strain IPL1, active compounds read low", "value": "0.895 (active)"},
      {"measurement": "normalized growth", "setting": "locus YPL256C, strain CLN2, active compounds read low", "value": "0.756 (active)"},
      {"measurement": "normalized growth", "setting": "locus YPR025C, strain CCL1, active compounds read low", "value": "0.894 (active)"},
      {"measurement": "normalized growth", "setting": "locus YPR106W, strain ISR1, active compounds read low", "value": 0.911},
      {"measurement": "normalized growth", "setting": "locus YPR111W, strain DBF20, active compounds read low", "value": 0.887},
      {"measurement": "normalized growth", "setting": "strain NNK1, active compounds read low", "value": 0.899},
      {"measurement": "normalized growth", "setting": "strain TSCII, active compounds read low", "value": 0.892}
    ]}
  ]
}
